# Assay results reported in a collection of fitness landscapes (doi:10.1126/science.1257360).
# Whole data set: some 140,000 sequences, median “enrichment ratio after two sorts for PhoP signalling” near 0, cut for the highest 2% near 11. The list comes from a sample in which the highest values are over-represented; it also holds similar and randomly drawn sequences.
# B1: PhoQ; a variant is named by its letters at X, in order, P23837 (parent)
# chain: MKKLLRLFFPLSLRVRFLLATAAVVLVLSLAYGMVALIGYSVSFDKTTFRLLRGESNLFYTLAKWENNKLHVELPENIDKQSPTMTLIYDENGQLLWAQRDVPWLMKMIQPDWLKSNGFHEIEADVNDTSLLLSGDHSIQQQLQEVREDDDDAEMTHSVAVNVYPATSRMPKLTIVVVDTIPVELKSSYMVWSWFIYVLSANLLLVIPLLWVAAWWSLRPIEALAKEVRELEEHNRELLNPATTRELTSLVRNLNRLLKSERERYDKYRTTLTDLTHSLKTPLXXLQXXLRSLRSEKMSVSDAEPVMLEQISRISQQIGYYLHRASMRGGTLLSRELHPVAPLLDNLTSALNKVYQRKGVNISLDISPEISFVGEQNDFVEVMGNVLDNACKYCLEFVEISARQTDEHLYIVVEDDGPGIPLSKREVIFDRGQRVDTLRPGQGVGLAVAREITEQYEGKIVAGESMLGGARMEVIFGRQHSAPKDE
# Variants of: B1
# Assay: enrichment ratio after two sorts for PhoP signalling (ratio (wild type AVST 3.29)); higher = more functional
# Conditions: with PhoP (E. coli)
row,Variant,enrichment ratio
1,KCLK,≤ 0.25
2,TCSC,12.3
3,TCAN,25.6
4,NFFS,≤ 0.25
5,FFPR,≤ 0.25
6,DMHV,≤ 0.25
7,ETAR,≤ 0.25
8,KLGR,≤ 0.25
9,TCYD,≤ 0.25
10,KCSN,≤ 0.25
11,TCGD,20.3
12,TCTW,10.8
13,TCSN,20
14,KCAQ,≤ 0.25
15,LSTQ,≤ 0.25
16,TCAQ,15.5
17,TCTQ,21.4
18,FCSN,≤ 0.25
19,VCAQ,≤ 0.25
20,TCDD,≤ 0.25
21,HFQA,≤ 0.25
22,FHFW,≤ 0.25
23,KCDC,≤ 0.25

row,Variant,enrichment ratio
1,TKEF,≤ 0.25
2,SVFR,0.428
3,SAGS,3.14
4,SRYF,≤ 0.25
5,IHVG,≤ 0.25
6,LNTP,≤ 0.25
7,NEMN,≤ 0.25
8,TALV,10.2
9,EMAS,≤ 0.25
10,ESQI,≤ 0.25
11,KCAK,≤ 0.25
12,TCSA,18.5
13,VEGF,≤ 0.25
14,FCSA,≤ 0.25
15,TCGF,12.5
16,TCSY,13.3
17,VCAK,≤ 0.25
18,TCHF,8.33
19,TCAK,11.2
20,KCSA,≤ 0.25
21,KCSY,≤ 0.25
22,HVSY,≤ 0.25
23,YCQN,≤ 0.25

row,Variant,enrichment ratio
1,DLMC,≤ 0.25
2,PANG,≤ 0.25
3,THES,≤ 0.25
4,THGV,1.56
5,PMKY,≤ 0.25
6,TLGR,≤ 0.25
7,GLIF,≤ 0.25
8,TCDS,1.7
9,VECL,2.59
10,TCWI,1.27
11,ACGL,2.96
12,TCCL,13.8
13,KCCL,≤ 0.25
14,TCSL,16.4
15,GQSL,≤ 0.25
16,FCSL,0.351
17,TCNS,16.1
18,ACSL,16.6
19,KCSL,≤ 0.25
20,IIGM,≤ 0.25
21,QKHF,≤ 0.25
22,LRCK,≤ 0.25
23,NVPP,≤ 0.25

row,Variant,enrichment ratio
1,APIR,≤ 0.25
2,AWVY,≤ 0.25
3,ELQD,≤ 0.25
4,SGPP,≤ 0.25
5,HHVH,≤ 0.25
6,TICC,2.66
7,KPAP,≤ 0.25
8,AQWF,≤ 0.25
9,TCAT,14.5
10,TCSK,13.7
11,TCSS,15
12,TCVA,≤ 0.25
13,TCDT,≤ 0.25
14,TCAY,14.1
15,TCNT,7.62
16,KCAY,≤ 0.25
17,TCSR,5.34
18,TCYI,1.36
19,FCSS,≤ 0.25
20,KCSS,≤ 0.25
21,LFWM,≤ 0.25
22,NNTR,≤ 0.25
23,IGVH,≤ 0.25

row,Variant,enrichment ratio
1,WSVN,≤ 0.25
2,HDQK,≤ 0.25
3,LDIL,≤ 0.25
4,MIIK,≤ 0.25
5,TCLC,23.4
6,TCHE,≤ 0.25
7,FCLC,7.16
8,TCLN,13.6
9,TCNE,19.6
10,TCAG,12.5
11,FCAG,≤ 0.25
12,VCLC,2.94
13,TCIE,≤ 0.25
14,KCAG,≤ 0.25
15,FCLN,3.94
16,VCLN,2.29
17,FAWY,≤ 0.25
18,SDGA,≤ 0.25
19,GPWK,≤ 0.25
20,LRLK,≤ 0.25
21,SNTI,10.1
22,MHKW,≤ 0.25
23,IAWT,≤ 0.25

row,Variant,enrichment ratio
1,DASW,≤ 0.25
2,TCEG,≤ 0.25
3,GWNG,≤ 0.25
4,QLVN,≤ 0.25
5,FINA,≤ 0.25
6,ENVY,≤ 0.25
7,TCNL,4.28
8,TCGL,13.5
9,GMGI,≤ 0.25
10,FCSI,≤ 0.25
11,TCSI,23.8
12,TCGI,25
13,TCSG,26.2
14,KCSG,≤ 0.25
15,KCSI,≤ 0.25
16,VEGI,≤ 0.25
17,VCSG,0.44
18,TCIL,≤ 0.25
19,MHTY,≤ 0.25
20,LARC,≤ 0.25
21,RLPH,≤ 0.25
22,TNFS,≤ 0.25
23,RRNI,≤ 0.25

row,Variant,enrichment ratio
1,GIHS,≤ 0.25
2,YGWR,≤ 0.25
3,KELF,≤ 0.25
4,LMEL,≤ 0.25
5,FVVT,≤ 0.25
6,HNCQ,≤ 0.25
7,KTSH,≤ 0.25
8,QHHI,≤ 0.25
9,GMRC,≤ 0.25
10,KCST,≤ 0.25
11,KSND,≤ 0.25
12,TCST,24.9
13,HVST,≤ 0.25
14,TCVT,≤ 0.25
15,TCND,20.6
16,MCTV,≤ 0.25
17,EWLV,≤ 0.25
18,MTFH,3.3
19,QYHL,≤ 0.25
20,YKTG,≤ 0.25
21,SMFS,≤ 0.25
